GLS inh: blocks human kidney-isoform glutaminase activity; GLS enzymatic activity, qHTS titration; hit rate 0.21% among 410,000; Potency, µM (highest dose often 45.5 µM), for inactives: top-dose activity change, negative = inhibition, usual class: inhibitors; O94925; also: % is scaled to controls: 0 for no effect and ±100 for the full control effect
Target sequence (O94925 whole entry, looked up, canonical isoform): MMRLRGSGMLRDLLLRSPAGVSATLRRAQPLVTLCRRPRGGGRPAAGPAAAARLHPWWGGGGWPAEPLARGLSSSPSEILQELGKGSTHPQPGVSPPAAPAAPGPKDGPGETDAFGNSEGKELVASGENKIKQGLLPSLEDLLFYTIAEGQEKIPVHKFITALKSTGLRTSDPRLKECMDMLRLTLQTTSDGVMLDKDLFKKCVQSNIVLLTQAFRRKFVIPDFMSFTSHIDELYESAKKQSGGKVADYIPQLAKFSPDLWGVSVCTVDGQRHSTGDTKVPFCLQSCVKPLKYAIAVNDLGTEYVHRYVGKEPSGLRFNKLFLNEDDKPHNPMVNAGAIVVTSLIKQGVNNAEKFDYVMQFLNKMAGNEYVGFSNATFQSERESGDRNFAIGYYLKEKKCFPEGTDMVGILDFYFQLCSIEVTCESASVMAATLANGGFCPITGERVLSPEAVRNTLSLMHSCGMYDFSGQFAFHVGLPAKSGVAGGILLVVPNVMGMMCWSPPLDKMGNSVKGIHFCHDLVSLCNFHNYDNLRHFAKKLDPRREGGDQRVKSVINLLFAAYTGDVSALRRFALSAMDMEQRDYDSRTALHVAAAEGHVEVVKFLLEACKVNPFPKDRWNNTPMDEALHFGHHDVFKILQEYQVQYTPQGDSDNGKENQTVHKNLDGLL
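Coupled fluorescence readout: glutamate oxidase/HRP/Amplex Red detect glutamate formed by hKGA from L-glutamine (1 mM solution added). Buffer 45 mM KH2PO4 pH 8.2, 0.02% Tween-20; reads at t0 and 30 min RT.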
JMJD2A Tudor inh: JMJD2A Tudor domain (human) inhibition. O75164. AlphaScreen JMJD2A-Tudor / H3K4me3 peptide binding. Potency, µM (doses to about 114 µM), for inactives: at the top dose activity change, negative = inhibition, usual class: inhibitors. hit rate 4.4% among 390,000. AID 504339; also: % is scaled to controls: 0 for no effect and ±100 for the full control effect; nearly all actives have a fitted effect of over 50% in size
HP1b binding inh: blocks HP1-beta chromodomain binding to methylated histone tails. P83916. AlphaScreen HP1-beta / biotin-H3K9me3 peptide binding. Potency, µM (series often up to 114 µM), without a hit: top-dose activity change, negative = inhibition, hits mostly inhibitors. hit rate 0.56% among 390,000. AID 540317; also: nearly all actives have a fitted effect of over 70% in size
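AlphaScreen: HP1-beta (50 nM) preformed 30 min with biotin-H3(1-18)K9me3 peptide (50 nM) in PBS pH 7.4, 0.01% Tween-20. Compound added for 30 min at RT, then streptavidin donor/nickel chelate acceptor beads (10 ug/mL) for 30 min.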
G9a inh: blocks human histone lysine methyltransferase G9a; AID 504332; hit rate 8.8% among 350,000; Potency, µM (top dose mostly 102 µM), inactives show top-dose activity, negative = inhibition, most hits filed as inhibitors; G9a H3K9 monomethylation, AlphaScreen, 2 h; Q96KQ7; also: % is scaled to controls: 0 for no effect and ±100 for the full control effect; nearly all actives have a fitted effect of over 75% in size
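G9a (20 nM) preincubated 15 min RT with compounds, then 500 nM biotinylated H3K9 peptide and 20 uM SAM added; 2 h RT reaction. Monomethyl-H3K9 product detected by AlphaScreen with anti-H3K9me1 antibody, streptavidin donor and anti-rabbit IgG acceptor beads.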
BAZ2B inh: inhibitors of human BAZ2B bromodomain; Q9UIF8; AlphaScreen BAZ2B-H3K14Ac peptide displacement; Potency, µM (top dose mostly 114 µM), for the others: at the top dose activity change, negative = inhibition, actives largely listed as inhibitors; hit rate 4.4% among 360,000; AID 504333; also: % is scaled to controls: 0 for no effect and ±100 for the full control effect; nearly all actives have a fitted effect of over 60% in size
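Compounds, titrated to a top concentration of 110 uM, were incubated 30 min at room temperature with preformed BAZ2B/acetyl-K14 H3 peptide complex (50 nM each). Proximity signal was measured by AlphaScreen after 20 min with beads.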
The depositor's hits bear a star; ? = inconclusive; nt = not tested or not shown; [ ] = remark or other dose. Hits are enriched below; roughly 10% of the tested compounds scored in any of these assays. Calls follow the shape of the dose curve; as a rule, active = well fitted curve in the direction sought with a large enough effect; inconclusive = small, poorly fitted or top-dose-only effect, or another doubt; inactive = no such curve, though single readings can be large; an effect the other way counts as inactive or inconclusive. Potency is read from the fitted curve at half-maximal effect.

SMILES	GLS inh	JMJD2A Tudor inh	HP1b binding inh	G9a inh	BAZ2B inh
CC(C)CN1C(=O)c2ccccc2C1(O)Cc1ccccc1 (stereo not given)	3.5%	4.6%	50.4%	8.91µM*	21.3%
Clc1cccc(CSc2nnc([C@@H]3CCCN3)o2)c1	1.1%	-19.1%[57.1 µM]	62.6%	16.0%[0.501 µM]	79.4µM*
COc1ccc(C(=O)/C(Br)=C/C(=O)O)cc1	4.7%	nt	nt	?	nt
COc1ccc(NC(=O)C2(C)CCN2Cc2ccc(OC(F)(F)F)cc2)cc1OC (stereo not given)	3.0%	nt	nt	nt	nt
COc1ccccc1C1=Nn2c(COc3ccccc3)nnc2SC1	nt	nt	nt	3.16µM*	?
O=C(/C=C/c1cccc(O)c1)c1ccc(N2CCOCC2)cc1	-5.1%	-30.9%	6.5%	?	-34.6%
CN1c2c(nc(N)[nH]c2=O)NCC1CNc1ccc(C(=O)NC(CCC(=O)O)C(=O)O)cc1 (stereo not given)	1.8%	nt	nt	6.0%[12.7 µM]	nt
CC(Oc1cccc(Cl)c1)C(=O)N(C)CC(=O)Nc1ccc(N2CCOCC2)cc1 (stereo not given)	23.4%	-10.3%	6.1%	39.8µM*	-2.1%
Cc1ccc(NC(=O)c2cccc(C(F)(F)F)c2)cc1NC(=O)c1[nH]cnc1C(N)=O	2.5%	?	31.4%	3.2%[0.501 µM]	56.2µM*
CCc1ccc(CCC(=O)Nc2nc(CC(C)=O)ns2)o1	8.3%	?	10.9%	70.8µM*	-10.0%
CN(c1ccc(C(=O)N2CCOCC2)cc1[N+](=O)[O-])C1CCCCC1	9.5%	-32.3%	-7.9%	?	50.1µM*
COC(=O)C1=C(C(=O)OC)SC(=C2C(=S)C(C)(C)N(C(=O)CC(C)C)c3ccccc32)S1	-7.5%	11.2µM*	-76.5%	7.94µM*	3.98µM*
CN1/C(=C\C(=O)CSc2nnc(NCc3ccccc3)s2)C(C)(C)c2ccccc21	1.2%	?	5.7%	3.16µM*	?
Cc1cc(C)cc(NC(=O)CCc2nc3sc4c(c3c(=O)[nH]2)CCCC4)c1	-8.5%	-27.4%	18.3%	-2.6%[59 µM]	-38.1%
C=CCn1c(C)cc(C(=O)COC(=O)/C=C/c2c(C)nn(C3CCS(=O)(=O)C3)c2Cl)c1C (stereo not given)	13.5%	?	-29.4%	?	?
O=S(=O)(Nc1cccc2ccccc12)c1cccc2ccccc12	nt	-20.5%	30.7%	nt	nt
CCN(CC)c1ccc(NC(=O)C2CC(=O)N(Cc3ccccc3)C2)cc1 (stereo not given)	1.6%	56.2µM*	?	11.2µM*	44.7µM*
COc1cc(OC)c(NC(c2nnc(-c3ccccc3)o2)c2ccc(F)cc2Cl)cc1Cl (stereo not given)	5.8%	?	-15.9%	11.2µM*	?
CCOC(=O)COn1c(=O)c(-c2ccco2)[n+]([O-])c2ccccc21	5.7%	-22.3%	9.1%	10µM*	?
CCN1CCN(CCC2Oc3cc([N+](=O)[O-])ccc3NC2=O)CC1 (stereo not given)	0.0%	-7.1%	47.9%	?	-4.8%
COc1ccc(OCc2ccc(-c3nc(C#N)c(N4CCN(c5cccc(Cl)c5)CC4)o3)o2)cc1	-5.9%	-17.2%	28.0%	-28.2%[59 µM]	-29.4%
C=CCN(C(=O)CSc1nc2c(sc3ccccc32)c(=O)n1CCN(CC)CC)c1ccccc1	-1.6%	?	-8.9%	44.7µM*	?
COc1cccc(/C=C2\SC(=S)N(C(C)C(=O)NC3C=CS(=O)(=O)C3)C2=O)c1 (stereo not given)	29.2%	?	-18.7%	?	39.8µM*
CCCCCCCCCCC[N+](C)(C)CC/C=C1/c2ccccc2Sc2ccc(Cl)cc21	?	?	12.2%	35.5µM*	-22.9%
CCOc1cc(-c2nnc(NC(=O)c3ccco3)o2)cc(OCC)c1OCC	4.3%	-24.1%	16.3%	37.4%[59 µM]	10.0%
SMILES	GLS inh	JMJD2A Tudor inh	HP1b binding inh	G9a inh	BAZ2B inh
CCCCCCCCCCCCCCCCC(C(=O)O)C(O)(CC(=O)O)C(=O)O (stereo not given)	-4.5%	nt	nt	-40.2%[12.7 µM]	nt
NC(=O)c1cc(S(=O)(=O)N2CCN(c3ccc(F)cc3)CC2)cs1	-0.6%	2.6%	25.5%	-4.5%[59 µM]	2.9%
O=C(Nc1ccc(F)cc1F)c1ccc2ncsc2c1	-1.3%	4.0%	33.2%	15.4%[59 µM]	-1.3%
CSc1nc(Cl)c(Cc2ccc(OC(C)C)cc2)c(N(C)C)n1	21.6%	71.5%	147.3%	101.0%	57.6%
Cc1ccc(CNC(=O)CNC(=O)c2ccc(Br)o2)cc1	-12.7%	-9.7%	34.3%	30.6%	-13.0%
COc1ccc(-c2ccc3c(c2)c(Sc2ccccc2)c(-c2ccccc2)n3C)cc1	0.8%	nt	nt	nt	nt
O=[N+]([O-])c1cnc(N2CCCCC2)c([N+](=O)[O-])c1	0.0%	-18.8%[57.1 µM]	?	10µM*	?
O=C(CSc1nnc(-c2cccnc2)s1)Nc1ccnc2ccccc12	0.6%	-8.5%	42.9%	?	-6.3%
Cn1c(-c2sc3cc(C(F)(F)F)cnc3c2-c2cccs2)n[nH]c1=S	18.6%	-29.6%	2.2%	3.98µM*	-1.0%
COC(=O)c1ccccc1S(=O)(=O)Nc1cc(=O)c2ccccc2[nH]1	nt	-29.8%	nt	nt	nt
c1ccc(COc2ccc(OCCCN3CCCCC3)cc2)cc1	-0.7%	39.8µM*	?	12.6µM*	?
c1csc(CNc2ncncc2-c2ccoc2)c1	nt	nt	nt	-7.9%[0.501 µM]	nt
CC(=O)Nc1ccc(NC(=O)Cc2sc(-c3cccnc3)nc2-c2ccc(C)cc2)cc1	-1.5%	-9.7%	29.5%	44.7µM*	-16.1%
CCOC(=O)N1CCN(C(=S)NC(=O)c2ccc(F)cc2)CC1	20.9%	-17.4%	2.4%	28.2µM*	?
O=C1/C(=C\c2ccc(O)c(O)c2)SC(=S)N1Cc1ccccc1	27.8%	2.24µM*	10µM*	3.98µM*	8.91µM*
CCc1nc2ccc(C(=O)NCc3ccc(OC)cc3)cn2c1N(C)C(=O)Cc1ccccc1	-2.9%	nt	nt	nt	nt
O=C(Nc1ccc(N2CCN(C(=O)c3ccc(Cl)cc3)CC2)cc1)c1ccc2c(c1)OCCO2	10.4%	-32.5%	-1.1%	79.4µM*	-10.2%
CCOC(=O)N1CCN(C(=S)NC(=O)c2nn(C)cc2Br)CC1	-5.6%	-22.4%	32.8%	?	-7.3%
CCC(=O)c1ccc(OCC(O)CN2CCN(c3ccccn3)CC2)cc1 (stereo not given)	15.0%	-8.9%	18.5%	-5.1%	-20.2%
O=C(Nc1ccc2c(c1)OCO2)c1cc(-c2ccncc2)nc2ccccc12	4.6%	?	?	50.1µM*	?
O=C(Nc1ccc(C(=O)N2CCOCC2)cc1)c1ccccc1Cl	-0.1%	nt	nt	nt	nt
COc1ccc(NC(=O)C(c2ccccn2)N(C(C)=O)c2ccc(C)cc2)cc1 (stereo not given)	-12.0%	-4.8%	33.8%	-19.5%	2.3%
COc1ccccc1-c1nnc(C2CCN(S(=O)(=O)c3ccc(CC(C)C)cc3)CC2)o1	-11.3%	-23.5%	22.7%	1.6%[59 µM]	-11.8%
Fc1ccc(Nc2nc(N3CCOCC3)nc(N3CCOCC3)n2)cc1	6.2%	?	32.8%	44.7µM*	?
